Source: PubChem BioAssay (several laboratories)
ROMK primary: modulates human ROMK potassium channel activity; B-score at 10 µM; P48048; Tet-inducible ROMK, thallium flux fluorescence; actives lie on both sides; actives 2% (n = 130,000); AID 1918;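 active = signal ratio slope over the read window, or its plate-corrected B-score, at least 3 SD from the plate mean, either direction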;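 note: B-score of the F/F0 ratio slope over 7 to 12 s after thallium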
Target sequence (P48048 whole entry, looked up): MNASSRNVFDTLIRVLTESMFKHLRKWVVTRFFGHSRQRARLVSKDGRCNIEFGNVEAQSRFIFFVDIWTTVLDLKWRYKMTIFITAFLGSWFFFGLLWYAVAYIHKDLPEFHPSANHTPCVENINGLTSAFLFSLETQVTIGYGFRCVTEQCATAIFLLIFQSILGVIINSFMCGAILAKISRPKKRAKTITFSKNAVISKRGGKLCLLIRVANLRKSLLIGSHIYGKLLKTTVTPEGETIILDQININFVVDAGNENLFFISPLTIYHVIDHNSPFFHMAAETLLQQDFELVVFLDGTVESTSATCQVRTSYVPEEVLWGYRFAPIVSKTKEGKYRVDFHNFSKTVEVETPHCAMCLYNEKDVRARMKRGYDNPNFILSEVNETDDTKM
Insulin prom inh: TRM-6 insulin promoter activity inhibition | TRM-6 cells (human fetal islet line), insulin promoter-eGFP reporter, imaging; reporter expression induced with tamoxifen | inhibition, % at 2 µM | actives 0.9% (n = 130,000);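 active = inhibition above the mean plus 3 SD, with well images judged a real hit on visual review, cut at about 60% in these data, passing the limit was not always enough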
Cl transport mod: modulates chloride dependent transport by human KCC2; Q9H2X9; KCC2 cells, thallium flux FluoZin-2 fluorescence; B-score of Tl+ flux slope (higher = more flux/activation; lower = inhibition) at 10 µM; actives 2.2% (n = 190,000); AID 1456;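 active = thallium flux slope and its plate-corrected score both differing from the plate sample mean at a set confidence after two filtering rounds, in either direction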;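 note: slope of fluorescence scaled to starting intensity during 10 to 20 s after thallium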
Insulin prom up: MIN6 insulin promoter up-regulation. MIN6 insulin promoter-GFP reporter, high-content imaging; hits give high values. actives 0.3% (n = 190,000). z-score at 5 µM. AID 1625;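 active = z-score above 3 at 5 µM with at least 500 cells counted in the well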
WT yeast gro inh: growth inhibition of WT yeast, mitochondrial fusion screen | inhibition, % at 10 µM | AID 1362 | mitochondrial fusion phenotypic screen, WT strain | actives 2.1% (n = 190,000); in the data active = inhibition above about 58%; tested in S. cerevisiae
L major viab: reduces viability of Leishmania major promastigotes; inhibition, % at 10 µM; resazurin fluorescence viability; actives 9% (n = 200,000); in the data active = inhibition above about 50%;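 note: promastigotes grown with compound for 44 hours at 28 °C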
* marks the source's active call; other numbers are inactive results; ? = inconclusive; . = no result shown. Most compounds without a hit are left out; they make up all but 12% or so of the library.

SMILES | ROMK primary | Insulin prom inh | Cl transport mod | Insulin prom up | WT yeast gro inh | L major viab
O=[N+]([O-])c1ccc(Nc2nc(N/N=C/c3cccc(F)c3)nc(N3CCCC3)n2)cc1 | . | -19 | 0.16 | -0.87 | 26 | 36
Cc1ccc(C)c(NC(=S)NNC(=O)c2csc(C(C)C)c2)c1 | . | -54 | 13* | -0.98 | 4 | 3
Cc1cc(Cl)cc(Cl)c1OCCOCCN(C)C | 0.2 | -129 | 0.12 | 0.75 | -8 | 65*
Cc1ccc(-c2csc3ncnc(-n4nc(C)cc4N)c23)cc1 | . | . | 0.64 | 0.55 | 3 | 2
CN1/C(=C\C(=O)Nc2ccc(Br)cc2)C(C)(C)c2ccccc21 | 0.082 | 0 | -0.26 | . | 87* | -10
Nn1c(-c2ccccn2)nnc1-c1ccccn1 | . | 23 | 0.63 | . | 24 | 4
COC(=O)c1[nH]c2cccc(OC)c2c1NC(=O)CN1CCN(c2cccc(OC)c2)C(C)C1 (stereo not drawn) | 0.75 | 12 | 0.67 | -1.5 | 4 | 5
Cc1cc(C)c(OC2(c3ccccc3)OC(=O)c3ccccc32)c(C)c1 (stereo not drawn) | . | -58 | -0.78 | 0.42 | 79* | 3
CC/C(=C\C1CCCCC1)C(NP(=O)(c1ccccc1)c1ccccc1)c1ccccc1 (stereo not drawn) | -0.88 | -30 | 0.72 | -0.08 | 79* | 21
O=S(=O)(c1ccccc1C(F)(F)F)N1CCN(S(=O)(=O)c2ccccc2C(F)(F)F)CC1 | 0.22 | 3 | -0.0095 | -0.75 | 13 | -1
CCCc1sc(N/N=C/c2ccccn2)nc1-c1ccc(F)cc1 | . | ? | . | . | 83* | 96*
O=C(COC(=O)c1ccccc1Cc1ccccc1)Nc1ccc(SC(F)F)cc1 | 1.4 | 7 | 0.74 | -0.74 | 70* | 6
Cc1ccc(C(=O)c2ccccc2C(=O)OCC(=O)Nc2ccc(SC(F)F)cc2)cc1 | 0.45 | 5 | -0.47 | 1.5 | 37 | 66*
CC1(C)C2CCC(C2)C1(C)NC(=O)CN1CCN(Cc2ccccc2)CC1 (stereo not drawn) | -2.1 | . | 2.1 | -0.76 | -12 | 81*
N#C/C(=C\c1cn(Cc2ccccc2C#N)c2ccccc12)C(=O)NCc1cccs1 | 0.22 | . | . | -0.25 | 0 | -5
Clc1ccc(C2=Nn3c(nnc3-c3cc(-c4ccccc4)n[nH]3)SC2)cc1 | . | 25 | . | 0.71 | 97* | 13
CC(NC(=O)c1ccc2c(c1)OCCO2)c1ccc(S(N)(=O)=O)cc1 (stereo not drawn) | 0.41 | -23 | . | -0.73 | -7 | 0
CN(c1ccc(C(=O)Nc2ccc(Cl)cn2)cc1)S(=O)(=O)c1ccccc1 | -0.92 | 24 | -0.52 | 0.39 | 25 | 5
CN(C(=O)c1cccc(C#N)c1)c1nnc(C2CCOC2)s1 (stereo not drawn) | 0.4 | . | 0.042 | 0.22 | 10 | -2
Oc1cccc(C(Nc2nccs2)c2ccc3cccnc3c2O)c1 (stereo not drawn) | 0.45 | . | -2.9 | -2.3 | -10 | 100*
c1csc(-c2cn3ccc4ccccc4c3n2)c1 | . | 86* | -1.2 | 1.3 | 37 | 35
O=C(c1ccc(COc2ccc(Cl)cc2)cc1)N1CCCCC1 | -0.35 | . | -0.4 | -0.48 | 60* | -1
CN(C(=O)c1ccc(OC2CCN(CCc3ccccc3)CC2)cc1)C1CCOCC1 | . | . | . | 1.1 | -4 | -2
CN1CCN(S(=O)(=O)c2ccc(Cc3ccc(S(=O)(=O)N4CCN(C)CC4)cc3)cc2)CC1 | -0.51 | . | 0.074 | -0.74 | -11 | 65*
Nc1c(N2CCOCC2)cc(Cl)c2nonc12 | . | . | -0.27 | -0.5 | -2 | 0
SMILES | ROMK primary | Insulin prom inh | Cl transport mod | Insulin prom up | WT yeast gro inh | L major viab
COc1ccc(OC)c(S(=O)(=O)NCc2csc(-c3ccccc3)n2)c1 | . | -12 | -1.7 | 0.74 | -5 | 78*
CN1CCN(Cc2nc(N)nc(Nc3ccc4c(c3)OCCO4)n2)CC1 | -0.083 | . | 0.62 | 4.7* | 20 | 3
COc1cc(C(=O)Oc2ccccc2/C=N/NC(=O)c2ccc(Cl)cc2)cc(OC)c1OC | 0.38 | -19 | -0.036 | -4.3 | 3 | 93*
O=C(CCNC(=O)c1ccccc1Cl)Nc1ccc(Cl)c(C(F)(F)F)c1 | -1.3 | -25 | -0.85 | 1.1 | -3 | 51*
CCN1C(=O)/C(=C\N(C)C)S/C1=N\S(=O)(=O)c1ccccc1 | -0.076 | -29 | -0.051 | -0.1 | 4 | -5
CN(C)S(=O)(=O)c1ccc(C(=O)Nc2nnc(SCc3cccc(F)c3)s2)cc1 | 0.29 | -48 | 0.7 | 0.06 | 10 | 52*
O=C1CN(C(=O)CSc2nc3ccccc3c(=O)n2CCCN2CCOCC2)c2ccccc2N1 | . | . | 0.25 | 0.12 | . | .
